Data published in paper PMC7862700, “An all-to-all approach to the identification of sequence-specific readers for epigenetic DNA modifications on cytosine”.

Assays:
Assay in all cases: DAPPL (digital affinity profiling via proximity ligation, sequencing); 10 mM Tris-HCl pH 7.5, 50 mM NaCl, 1 mM DTT, 4% glycerol, room temperature, 30 min; GST-TFs on glutathione beads, 16-mer random dsDNA library, 0.1% formaldehyde crosslink after washing; high values mean tight binding
Settings in all cases: protein: recombinant; tags: N-terminal GST; dsDNA, one strand shown
FLI1 = target: T1, FLI1 (Homo sapiens, UniProt Q01543 1-452)
T1 sequence: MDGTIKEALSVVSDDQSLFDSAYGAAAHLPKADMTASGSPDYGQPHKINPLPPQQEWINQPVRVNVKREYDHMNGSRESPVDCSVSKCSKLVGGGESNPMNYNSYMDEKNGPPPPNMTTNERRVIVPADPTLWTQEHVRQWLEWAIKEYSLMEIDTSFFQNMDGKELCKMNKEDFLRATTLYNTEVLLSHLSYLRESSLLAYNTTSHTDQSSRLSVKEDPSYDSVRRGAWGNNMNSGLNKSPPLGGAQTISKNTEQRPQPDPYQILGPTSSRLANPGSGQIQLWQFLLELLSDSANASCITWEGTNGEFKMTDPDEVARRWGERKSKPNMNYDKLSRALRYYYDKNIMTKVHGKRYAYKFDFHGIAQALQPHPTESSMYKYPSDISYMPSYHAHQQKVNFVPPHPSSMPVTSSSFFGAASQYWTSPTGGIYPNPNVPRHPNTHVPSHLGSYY
Method in brief: (§1)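 Human transcription factors carrying a GST fusion were produced in yeast, bound to glutathione beads, tagged with DNA barcodes and pooled together with a tag-only sample. Each pool was held with 200 nmole of a random double-stranded 16-mer DNA library in Tris/NaCl/DTT/glycerol buffer for 30 min at room temperature, then washed, crosslinked in 0.1% formaldehyde, proximity-ligated with BsaI/T4 ligase (1 h, 37 °C), PCR-amplified and sequenced on an Illumina NextSeq500. Binding signal is the read frequency of each hexamer for a given factor divided by its frequency in the tag-only sample.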

ELK1 = target: T2, ELK1 (Homo sapiens, UniProt P19419 1-428)
T2 sequence: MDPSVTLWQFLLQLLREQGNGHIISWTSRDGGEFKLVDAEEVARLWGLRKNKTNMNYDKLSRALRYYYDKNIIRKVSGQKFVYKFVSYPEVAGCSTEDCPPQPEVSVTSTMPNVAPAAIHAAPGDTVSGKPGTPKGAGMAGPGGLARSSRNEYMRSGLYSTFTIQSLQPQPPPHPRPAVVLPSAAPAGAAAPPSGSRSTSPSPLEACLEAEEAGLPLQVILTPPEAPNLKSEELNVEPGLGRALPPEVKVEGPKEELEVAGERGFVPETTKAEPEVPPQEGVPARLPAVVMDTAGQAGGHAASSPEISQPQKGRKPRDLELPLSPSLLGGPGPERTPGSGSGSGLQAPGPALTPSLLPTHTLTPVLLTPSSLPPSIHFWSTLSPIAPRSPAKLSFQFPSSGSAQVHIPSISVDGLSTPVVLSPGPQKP
Method in brief: as §1

GABPA = target: T3, GABPA (Homo sapiens, UniProt Q06546 1-454)
T3 sequence: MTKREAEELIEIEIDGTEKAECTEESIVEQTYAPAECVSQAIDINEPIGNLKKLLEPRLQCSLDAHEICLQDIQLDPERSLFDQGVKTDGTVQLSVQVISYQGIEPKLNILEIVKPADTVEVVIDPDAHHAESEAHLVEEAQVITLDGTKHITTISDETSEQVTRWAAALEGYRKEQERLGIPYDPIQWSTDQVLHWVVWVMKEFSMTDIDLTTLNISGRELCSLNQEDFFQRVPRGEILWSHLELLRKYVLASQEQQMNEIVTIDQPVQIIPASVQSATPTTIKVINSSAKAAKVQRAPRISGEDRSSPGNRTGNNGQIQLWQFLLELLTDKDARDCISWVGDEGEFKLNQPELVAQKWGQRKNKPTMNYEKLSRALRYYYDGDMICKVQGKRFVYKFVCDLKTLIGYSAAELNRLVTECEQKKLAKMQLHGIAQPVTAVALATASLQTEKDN
Method in brief: as §1

ERG = target: T4, ERG (Homo sapiens, UniProt P11308 1-479)
T4 sequence: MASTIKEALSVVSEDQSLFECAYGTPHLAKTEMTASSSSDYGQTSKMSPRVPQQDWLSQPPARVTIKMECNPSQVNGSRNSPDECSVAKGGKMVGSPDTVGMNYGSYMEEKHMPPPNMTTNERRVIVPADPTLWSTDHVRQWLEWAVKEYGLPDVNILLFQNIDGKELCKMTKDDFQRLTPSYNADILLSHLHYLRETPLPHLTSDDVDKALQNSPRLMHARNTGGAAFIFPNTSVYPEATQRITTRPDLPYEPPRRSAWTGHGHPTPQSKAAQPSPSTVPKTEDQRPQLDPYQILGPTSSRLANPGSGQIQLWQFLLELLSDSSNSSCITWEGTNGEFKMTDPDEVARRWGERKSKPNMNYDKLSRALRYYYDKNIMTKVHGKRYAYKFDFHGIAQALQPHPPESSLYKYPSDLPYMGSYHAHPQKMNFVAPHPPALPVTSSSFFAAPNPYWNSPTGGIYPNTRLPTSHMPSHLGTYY
Method in brief: as §1

ELF1 = ELF1 (Homo sapiens, UniProt P32519 1-619)
ELF1, sequence (P32519 whole entry): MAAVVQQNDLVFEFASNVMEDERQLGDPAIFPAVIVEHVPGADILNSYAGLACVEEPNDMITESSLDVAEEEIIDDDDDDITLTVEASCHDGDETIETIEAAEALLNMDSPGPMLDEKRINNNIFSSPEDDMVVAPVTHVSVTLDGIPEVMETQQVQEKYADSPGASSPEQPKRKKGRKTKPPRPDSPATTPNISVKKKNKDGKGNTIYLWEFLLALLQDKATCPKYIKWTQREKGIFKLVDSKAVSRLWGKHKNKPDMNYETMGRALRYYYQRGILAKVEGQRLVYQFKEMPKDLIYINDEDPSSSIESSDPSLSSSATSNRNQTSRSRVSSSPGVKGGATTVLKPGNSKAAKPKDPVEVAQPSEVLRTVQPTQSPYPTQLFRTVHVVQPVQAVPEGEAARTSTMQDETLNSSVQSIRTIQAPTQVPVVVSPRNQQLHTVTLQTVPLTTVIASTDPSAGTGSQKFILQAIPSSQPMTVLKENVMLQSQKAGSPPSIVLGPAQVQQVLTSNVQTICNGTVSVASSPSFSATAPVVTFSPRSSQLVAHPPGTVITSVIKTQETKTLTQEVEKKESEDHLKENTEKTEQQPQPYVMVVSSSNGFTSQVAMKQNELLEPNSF
Method in brief: as §1

EHF = target: T5, EHF (Homo sapiens, UniProt Q9NZC4 1-300)
T5 sequence: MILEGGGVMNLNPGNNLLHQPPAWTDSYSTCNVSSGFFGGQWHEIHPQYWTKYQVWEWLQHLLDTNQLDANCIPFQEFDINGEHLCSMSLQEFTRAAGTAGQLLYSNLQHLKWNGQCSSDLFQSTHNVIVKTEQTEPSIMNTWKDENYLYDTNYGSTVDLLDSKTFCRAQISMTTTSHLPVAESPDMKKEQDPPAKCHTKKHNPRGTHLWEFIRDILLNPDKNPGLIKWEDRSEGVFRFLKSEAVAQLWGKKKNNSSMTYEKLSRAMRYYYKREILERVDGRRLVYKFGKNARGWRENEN
Method in brief: as §1

SPI1 = SPI1 (Homo sapiens, UniProt P17947 1-270)
Method in brief: as §1

SPIB = SPIB (Homo sapiens, UniProt Q01892 1-262)
SPIB, sequence (Q01892 whole entry): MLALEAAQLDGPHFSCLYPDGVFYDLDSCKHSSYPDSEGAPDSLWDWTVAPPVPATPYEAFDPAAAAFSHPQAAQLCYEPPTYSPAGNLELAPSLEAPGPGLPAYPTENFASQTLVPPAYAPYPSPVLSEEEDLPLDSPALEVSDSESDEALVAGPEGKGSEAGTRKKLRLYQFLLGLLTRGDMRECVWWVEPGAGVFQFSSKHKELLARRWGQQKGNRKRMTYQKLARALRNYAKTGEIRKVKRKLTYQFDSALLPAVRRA
Method in brief: as §1

ELK3 = target: T6, ELK3 (Homo sapiens, UniProt P41970 1-407)
T6 sequence: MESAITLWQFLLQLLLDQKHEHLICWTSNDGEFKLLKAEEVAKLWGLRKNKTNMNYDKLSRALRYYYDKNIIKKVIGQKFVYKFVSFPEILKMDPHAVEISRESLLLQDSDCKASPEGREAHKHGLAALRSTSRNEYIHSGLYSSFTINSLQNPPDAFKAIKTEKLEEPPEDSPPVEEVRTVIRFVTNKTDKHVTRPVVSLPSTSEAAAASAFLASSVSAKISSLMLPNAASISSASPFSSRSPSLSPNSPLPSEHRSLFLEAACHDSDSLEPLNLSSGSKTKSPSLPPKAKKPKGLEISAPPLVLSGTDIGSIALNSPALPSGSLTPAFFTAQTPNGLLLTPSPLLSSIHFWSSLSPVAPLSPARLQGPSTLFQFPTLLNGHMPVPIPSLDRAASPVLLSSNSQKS
Method in brief: as §1

Sequence | binding signal (FLI1) | binding signal (ELK1) | binding signal (GABPA) | binding signal (ERG) | binding signal (ELF1) | binding signal (EHF) | binding signal (SPI1) | binding signal (SPIB) | binding signal (ELK3)
ATCCGG | 2.65 fold enrichment (6-mer frequency, TF over GST control) | 2.59 fold enrichment (6-mer frequency, TF over GST control) | 2.37 fold enrichment (6-mer frequency, TF over GST control) | 3.22 fold enrichment (6-mer frequency, TF over GST control) | 2.29 fold enrichment (6-mer frequency, TF over GST control) | 2.65 fold enrichment (6-mer frequency, TF over GST control) | 2.37 fold enrichment (6-mer frequency, TF over GST control) | 2.77 fold enrichment (6-mer frequency, TF over GST control) | 2.66 fold enrichment (6-mer frequency, TF over GST control)
ATGAAT | 1.16 fold enrichment (6-mer frequency, TF over GST control) | 1.16 fold enrichment (6-mer frequency, TF over GST control) | 1.2 fold enrichment (6-mer frequency, TF over GST control) | 1.11 fold enrichment (6-mer frequency, TF over GST control) | 1.07 fold enrichment (6-mer frequency, TF over GST control) | 1.14 fold enrichment (6-mer frequency, TF over GST control) | 1.15 fold enrichment (6-mer frequency, TF over GST control) | 1.23 fold enrichment (6-mer frequency, TF over GST control) | 1.12 fold enrichment (6-mer frequency, TF over GST control)
CGTTAA | 1.12 fold enrichment (6-mer frequency, TF over GST control) | 1.17 fold enrichment (6-mer frequency, TF over GST control) | 1.11 fold enrichment (6-mer frequency, TF over GST control) | 1.17 fold enrichment (6-mer frequency, TF over GST control) | 1.14 fold enrichment (6-mer frequency, TF over GST control) | 1.1 fold enrichment (6-mer frequency, TF over GST control) | 1.1 fold enrichment (6-mer frequency, TF over GST control) | 1.13 fold enrichment (6-mer frequency, TF over GST control) | 1.21 fold enrichment (6-mer frequency, TF over GST control)
AAACTC | 1.29 fold enrichment (6-mer frequency, TF over GST control) | 1.3 fold enrichment (6-mer frequency, TF over GST control) | 1.15 fold enrichment (6-mer frequency, TF over GST control) | 1.17 fold enrichment (6-mer frequency, TF over GST control) | 1.25 fold enrichment (6-mer frequency, TF over GST control) | 1.24 fold enrichment (6-mer frequency, TF over GST control) | 1.13 fold enrichment (6-mer frequency, TF over GST control) | 1.18 fold enrichment (6-mer frequency, TF over GST control) | 1.16 fold enrichment (6-mer frequency, TF over GST control)
GCCTCG | 1.41 fold enrichment (6-mer frequency, TF over GST control) | 1.26 fold enrichment (6-mer frequency, TF over GST control) | 1.34 fold enrichment (6-mer frequency, TF over GST control) | 1.45 fold enrichment (6-mer frequency, TF over GST control) | 1.42 fold enrichment (6-mer frequency, TF over GST control) | 1.3 fold enrichment (6-mer frequency, TF over GST control) | 1.21 fold enrichment (6-mer frequency, TF over GST control) | 1.19 fold enrichment (6-mer frequency, TF over GST control) | 1.26 fold enrichment (6-mer frequency, TF over GST control)
TATGGG | 1.23 fold enrichment (6-mer frequency, TF over GST control) | 1.06 fold enrichment (6-mer frequency, TF over GST control) | 1.25 fold enrichment (6-mer frequency, TF over GST control) | 1.15 fold enrichment (6-mer frequency, TF over GST control) | 1.16 fold enrichment (6-mer frequency, TF over GST control) | 1.37 fold enrichment (6-mer frequency, TF over GST control) | 1.21 fold enrichment (6-mer frequency, TF over GST control) | 1.27 fold enrichment (6-mer frequency, TF over GST control) | 1.18 fold enrichment (6-mer frequency, TF over GST control)
GGTATT | 1.2 fold enrichment (6-mer frequency, TF over GST control) | 1.17 fold enrichment (6-mer frequency, TF over GST control) | 1.23 fold enrichment (6-mer frequency, TF over GST control) | 1.24 fold enrichment (6-mer frequency, TF over GST control) | 1.18 fold enrichment (6-mer frequency, TF over GST control) | 1.19 fold enrichment (6-mer frequency, TF over GST control) | 1.16 fold enrichment (6-mer frequency, TF over GST control) | 1.2 fold enrichment (6-mer frequency, TF over GST control) | 1.15 fold enrichment (6-mer frequency, TF over GST control)
